The source made the active and inactive calls. Rule for the calls: active = hit-call score of the fitted dose curve at least 0.9, where 1 is the maximum; inactive = score below 0.9.
Key:
Conditions in all cases: primary human HUVEC with PBMC; actives raise or lower the signal
[1] = read-out: Interleukin-1 alpha (IL1a), IL1A (gene 3552); test: BSK_LPS_IL1a: BioMAP Diversity Plus: LPS Assay for Interleukin-1 alpha (IL1a) Biomarker Activity (AID 2283080)
Outline: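 Human umbilical vein endothelial cells co-cultured with peripheral blood mononuclear cells were LPS-stimulated and exposed to test chemicals for 24 h. IL-1 alpha was quantified by ELISA, with bidirectional curve fitting against DMSO as the negative control and baseline.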

[2] = read-out: Monocyte Chemoattractant Protein-1 (MCP1), CCL2 (gene 6347); test: BSK_LPS_MCP1: BioMAP Diversity Plus: LPS Assay for Monocyte Chemoattractant Protein-1 (MCP1) Biomarker Activity (AID 2283081);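 for AC50: secreted MCP-1 protein quantified by ELISA in culture supernatant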
Outline: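 HUVEC plus PBMC co-culture (human primary cells, LPS system) exposed to test chemical for 24 h; MCP-1 measured by ELISA. Bidirectional curve fitting against DMSO baseline; parallel SRB total-protein staining flags overt cytotoxicity.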

[3] = BSK_LPS_PGE2: BioMAP Diversity Plus: LPS Assay for Prostaglandin E2 (PGE2) Biomarker Activity (AID 2283082);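 for AC50: secreted prostaglandin E2 measured by ELISA in LPS-stimulated co-culture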
Outline: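 ELISA read-out of PGE2 from human umbilical vein endothelial cells co-cultured with peripheral blood mononuclear cells under LPS, 24 h post-dose. Gain or loss of signal scored relative to DMSO baseline.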

[4] = read-out: Macrophage colony-stimulating factor (MCSF), CSF1 (gene 1435); test: BSK_LPS_MCSF: BioMAP Diversity Plus: LPS Assay for Macrophage colony-stimulating factor (MCSF) Biomarker Activity (AID 2283083)
Outline: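 Human umbilical vein endothelial cells co-cultured with peripheral blood mononuclear cells were exposed to compound for 24 h. M-CSF levels were measured by ELISA, and bidirectional curve fitting used DMSO as the negative control and baseline.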

CD38, CD38 (gene 952) = test: BSK_SAg_CD38: BioMAP Diversity Plus: SAg Assay for CD38 Biomarker Activity (AID 2283087)
Outline: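 Measures CD38 on a human endothelial/PBMC co-culture driven by SEB and TSST-1, 24 h after compound exposure, using ELISA with fluorescence detection; DMSO defines baseline for bidirectional curve fitting.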

CD40, CD40 (gene 958) = test: BSK_SAg_CD40: BioMAP Diversity Plus: SAg Assay for CD40 Biomarker Activity (AID 2283088)
Outline: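 Human umbilical vein endothelial cells co-cultured with PBMC; CD40 levels measured by ELISA with fluorescence read-out 24 h after chemical dosing. Gain or loss of signal fitted bidirectionally against DMSO baseline.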

CD69, CD69 (gene 969) = test: BSK_SAg_CD69: BioMAP Diversity Plus: SAg Assay for CD69 Biomarker Activity (AID 2283089);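 for AC50: cell surface CD69 protein quantified by ELISA with fluorescence detection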
Outline: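 HUVEC co-cultured with PBMC were dosed with chemical, and CD69 was measured by ELISA with fluorescence read-out 24 h later. Bidirectional curve fitting used DMSO as negative control and activity baseline.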

[5] = read-out: Tumor necrosis factor (Homo sapiens) (UniProt P01375); test: BSK_LPS_TNFa: BioMAP Diversity Plus: LPS Assay for Tumour Necrosis Factor alpha (TNFa) Biomarker Activity (AID 2283085);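 for AC50: TNFa protein level quantified by ELISA in the co-culture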
Outline: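 HUVEC/PBMC co-culture, LPS-stimulated; 24 h post-dose; TNFa by ELISA; gain or loss of signal fitted bidirectionally vs DMSO baseline.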

[6] = read-out: Tissue Factor, F3 (gene 2152); test: BSK_LPS_TissueFactor: BioMAP Diversity Plus: LPS Assay for Tissue Factor Biomarker Activity (AID 2283084)
Outline: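 Human umbilical vein endothelial cells co-cultured with peripheral blood mononuclear cells were dosed and stimulated with LPS. Cell-surface CD142 was quantified by ELISA at 24 h. Activity was fitted bidirectionally against DMSO baseline.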

[7] = read-out: Vascular cell adhesion molecule 1 (VCAM1), VCAM1 (gene 7412); test: BSK_LPS_VCAM1: BioMAP Diversity Plus: LPS Assay for Vascular cell adhesion molecule 1 (VCAM1) Biomarker Activity (AID 2283086)
Outline: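 ELISA read-out of VCAM-1 at 24 h post-dosing in an LPS-driven HUVEC/PBMC primary human co-culture; gain or loss of signal fitted bidirectionally against DMSO baseline. Cytotoxicity tracked in parallel cultures by SRB total-protein staining.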

Measured: AC50

Tumor necrosis factor (Homo sapiens), sequence (P01375 whole entry, looked up): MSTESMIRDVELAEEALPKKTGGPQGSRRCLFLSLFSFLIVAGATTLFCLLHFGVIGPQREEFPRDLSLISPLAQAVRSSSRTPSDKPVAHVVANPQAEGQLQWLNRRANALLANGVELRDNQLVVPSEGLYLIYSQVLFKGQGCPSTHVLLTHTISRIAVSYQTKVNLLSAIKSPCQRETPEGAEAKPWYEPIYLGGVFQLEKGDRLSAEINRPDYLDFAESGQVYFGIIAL

CN1CCCC1=O
not listed: [5] | [6] | [7]
inactive: all other assays above

CNC(=O)[C@H]1O[C@@H](n2cnc3c(NCc4cc(Cl)ccc4OCc4cc(C)no4)ncnc32)[C@H](O)[C@@H]1N
not listed: CD40, CD40 (gene 958) | [6] | [7]
inactive: all other assays above

COc1ccc(C)cc1N
inactive: [1] | [2] | [3] | [4] | CD38, CD38 (gene 952) | CD69, CD69 (gene 969)

Clc1cc(Cl)c(Cl)cc1Cl
not listed: [3] | [7]
inactive: all other assays above

Nc1ccc(S(=O)(=O)c2ccc(N)cc2)cc1
not listed: [3]
inactive: all other assays above

Oc1ccc2ccccc2c1N=Nc1ccccc1
active: [5] 1.98 µM
not listed: [3] | CD40, CD40 (gene 958)
inactive: all other assays above

O=c1[nH]cc(F)c(=O)[nH]1
active: [7] 20.4 µM
not listed: CD40, CD40 (gene 958) | [5] | [6]
inactive: all other assays above

CCCCCCCCCCCC(=O)OC
not listed: [3] | CD40, CD40 (gene 958) | [7]
inactive: all other assays above

NS(=O)(=O)c1cc2c(cc1Cl)NCNS2(=O)=O
not listed: [6] | [7]
inactive: all other assays above

CCCCCCOCCO
inactive: [1] | [2] | [3] | [4] | CD38, CD38 (gene 952) | CD69, CD69 (gene 969)

Cc1ccccc1Cl
not listed: [3] | CD40, CD40 (gene 958)
inactive: all other assays above

Cc1cccc(C)c1O
active: [3] 4.8 µM
not listed: [5] | [6] | [7]
inactive: all other assays above

COc1cc(C=O)ccc1O
not listed: [3] | CD40, CD40 (gene 958) | [7]
inactive: all other assays above

Cc1ccc(N(C)C)cc1
not listed: CD40, CD40 (gene 958) | [5] | [6]
inactive: all other assays above

Cc1ccc(C)c(C)c1
not listed: [3] | CD40, CD40 (gene 958)
inactive: all other assays above

CCCCCCCCCCCCCCCCCC(=O)O
active: [1] 20 µM | [5] 4.09 µM | CD40, CD40 (gene 958) 25.8 µM
not listed: [3]
inactive: all other assays above

CN1CCN(Cc2cc(-c3ccc4[nH]c(=O)oc4c3)co2)[C@@H](c2ccc(F)cc2)C1
inactive: [1] | [3] | [4] | [5]
active: [2] 22.5 µM | CD38, CD38 (gene 952) 31.5 µM | CD69, CD69 (gene 969) 17.6 µM

CCOC(=O)C(C)(C)Oc1ccc(Cl)cc1
not listed: [6] | [7]
inactive: all other assays above

COCCOC[C@H](CC1(C(=O)NC2CCC(C(=O)O)CC2)CCCC1)C(=O)Oc1ccc2c(c1)CCC2 (stereo partly drawn)
not listed: [5] | [6] | [7]
inactive: all other assays above

CCCCCCCCCCO
not listed: [3] | CD40, CD40 (gene 958) | [6]
inactive: all other assays above

Cc1cc(=O)[nH]c(=S)[nH]1
not listed: [3] | CD40, CD40 (gene 958) | [6]
inactive: all other assays above

Cc1ccc(Cl)cc1
inactive: [1] | [2] | [4] | [6] | CD38, CD38 (gene 952) | CD69, CD69 (gene 969)

NCCO
inactive: [1] | [2] | [4] | [6] | CD38, CD38 (gene 952) | CD69, CD69 (gene 969)

Cc1c(C(=O)O)c(O)cc2c1C(=O)c1c(O)c([C@@H]3O[C@H](CO)[C@@H](O)[C@H](O)[C@H]3O)c(O)c(O)c1C2=O
not listed: [3] | [5]
inactive: all other assays above

CCCCCCC(=O)OCC
not listed: [3] | [5]
inactive: all other assays above

O=C(O)CCCCC(=O)O
not listed: [3] | [5] | [6]
inactive: all other assays above

C=CCc1ccc(O)c(OC)c1
not listed: [3] | [6]
inactive: all other assays above

CC(=O)OC/C=C(\C)CCC=C(C)C
not listed: [3] | [5] | [6]
inactive: all other assays above

CC(C)c1ccc(C(=O)N=C(N)N)cc1S(C)(=O)=O
not listed: [3] | CD40, CD40 (gene 958) | [5]
inactive: all other assays above

O=[N+]([O-])C(CO)(CO)CO
inactive: [1] | [2] | [4] | CD38, CD38 (gene 952) | CD69, CD69 (gene 969)

CC1=C(/C=C/C(C)=C/C=C/C(C)=C/CO)C(C)(C)CCC1
active: [4] 8.45 µM | [5] 5.39 µM | CD38, CD38 (gene 952) 32.7 µM | CD40, CD40 (gene 958) 26.4 µM | CD69, CD69 (gene 969) 20.9 µM
inactive: [1] | [2]

Cc1ccc(C)c(O)c1C
inactive: [1] | [2] | [4] | CD38, CD38 (gene 952) | CD40, CD40 (gene 958) | CD69, CD69 (gene 969)

Cc1ccc(C(C)C)c(O)c1
not listed: [3] | [5] | [7]
inactive: all other assays above

CC(=O)OCCOCCOCCOC(C)=O
not listed: [3] | [5] | [6]
inactive: all other assays above

CC1(C)NC(=O)NC1=O
inactive: [1] | [2] | [4] | [7] | CD38, CD38 (gene 952) | CD69, CD69 (gene 969)

O=C(O)Cc1ccccc1Nc1c(Cl)cccc1Cl
active: [4] 16.6 µM
not listed: [3] | CD40, CD40 (gene 958) | [5]
inactive: all other assays above

CCc1c(C(=O)NN2CCCCC2)nn(-c2ccc(Cl)cc2Cl)c1-c1ccc(Br)cc1
active: [1] 10.4 µM | [2] 8.8 µM | [4] 20 µM | CD38, CD38 (gene 952) 11.5 µM | CD40, CD40 (gene 958) 12.2 µM | CD69, CD69 (gene 969) 10.3 µM
inactive: [6]

CCCCC(CC)COC(=O)CC(C(=O)OCC(CC)CCCC)S(=O)(=O)O (stereo not drawn)
active: [1] 32.3 µM | [2] 30.9 µM | [4] 31.4 µM | [6] 32 µM | CD38, CD38 (gene 952) 35.3 µM | CD40, CD40 (gene 958) 35.5 µM | CD69, CD69 (gene 969) 32.1 µM

Cc1cc(NC(=O)C(=O)O)cc(C)c1Oc1ccc(O)c2c1CCC2
not listed: [3] | CD40, CD40 (gene 958) | [5]
inactive: all other assays above

C[Si]1(C)O[Si](C)(C)O[Si](C)(C)O[Si](C)(C)O1
not listed: [3] | [5]
inactive: all other assays above

CC=Cc1ccc(O)c(OC)c1
inactive: [1] | [2] | [4] | [5] | CD38, CD38 (gene 952) | CD69, CD69 (gene 969)

Cc1cccc(Nc2cc(Cl)nc(SCC(=O)O)n2)c1C
not listed: [3] | [6] | [7]
inactive: all other assays above

Oc1ccc2c(c1)OC[C@@H](N1CCC(O)(c3ccc(F)cc3)CC1)[C@H]2O
not listed: [3] | CD40, CD40 (gene 958) | [5]
inactive: all other assays above

CC(=O)C(C)=CC1C(C)=CCCC1(C)C (stereo not drawn)
not listed: [3] | [5] | [7]
inactive: all other assays above

CN[C@H]1CC[C@@H](c2ccc(Cl)c(Cl)c2)c2ccc(S(N)(=O)=O)cc21
active: [1] 24.1 µM | [2] 18.7 µM | [4] 30.1 µM | [5] 23.3 µM | CD38, CD38 (gene 952) 27.7 µM | CD40, CD40 (gene 958) 29.3 µM | CD69, CD69 (gene 969) 26.1 µM

CCCCCC(=O)O
inactive: [1] | [2] | [4] | [7] | CD38, CD38 (gene 952) | CD69, CD69 (gene 969)

CCCCc1ccc2c(n1)[C@@H](c1ccc(OC)cc1C[C@H](C)C(=O)O)[C@H](C(=O)O)[C@H]2c1ccc2c(c1)OCO2
inactive: [1] | [2] | [4] | [6] | CD38, CD38 (gene 952) | CD69, CD69 (gene 969)

CCCCOC(=O)CCCCCCCCC(=O)OCCCC
inactive: [1] | [2] | [4] | CD38, CD38 (gene 952) | CD40, CD40 (gene 958) | CD69, CD69 (gene 969)
